# PLK1 PBD inh: inhibitors of human PLK1 polo-box domain binding. Plk1 PBD binding of FITC phosphopeptide, fluorescence polarization. P53350. AID 720504. 360,000 compounds, 2.8% hits. Potency, µM, for inactives: max response, negative = inhibition, most hits filed as inhibitors; note: potency is the fitted concentration of half-maximal effect; series mostly up to about 57 µM; nearly all actives have a fitted effect of over 65% in size
# CCT chaperon mod: changes cytosolic chaperonin activity; purified chaperonin ATPase assay, HTRF ADP detection, 30 min; activity change, % (test concentration not listed), hits read low; 360,000 compounds, 0.3% hits; AID 651819; in the data active = activity change below about -30%
#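 TRiC (40 or 20 nM final, by batch activity) in 30 mM Tris pH 7.4, 100 mM KCl, 5 mM MgCl2, 1 mM DTT was treated with compound at 76 uM single dose, then 10 uM ATP, 30 min at 37 °C. ADP was read by HTRF Transcreener.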
# G9a inh: G9a (human) methyltransferase inhibition | Q96KQ7 | G9a H3K9 monomethylation, AlphaScreen, 2 h | Potency, µM (series often up to 102 µM), without a hit: top-dose activity, negative = inhibition, most hits filed as inhibitors | 350,000 compounds, 8.8% hits; note: potency is the fitted concentration of half-maximal effect; nearly all actives have a fitted effect of over 75% in size
# Target sequence (Q96KQ7 913-1193 limits assumed): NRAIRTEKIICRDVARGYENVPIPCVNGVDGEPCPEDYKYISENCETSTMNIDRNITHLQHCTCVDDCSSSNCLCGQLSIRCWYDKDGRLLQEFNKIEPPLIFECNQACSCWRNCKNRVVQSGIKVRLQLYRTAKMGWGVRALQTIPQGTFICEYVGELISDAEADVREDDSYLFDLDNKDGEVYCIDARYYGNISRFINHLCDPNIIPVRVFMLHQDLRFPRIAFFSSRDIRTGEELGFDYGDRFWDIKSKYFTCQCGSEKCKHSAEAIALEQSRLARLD
#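 Enzyme 20 nM + cpd, 15 min RT; add b-H3K9 pep 500 nM / SAM 20 uM; 2 h RT; anti-H3K9me1 Ab 0.5 ug/mL + SA donor / anti-rabbit acceptor beads 20 ug/mL each, 10 min; AlphaScreen read.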
# Sfp PPTase inh: inhibitors of Bacillus subtilis Sfp phosphopantetheinyl transferase; Q9F4F7; Biochemical Sfp PPTase activity, qHTS; Potency, µM, without a hit: largest response in the series, negative = inhibition, hits mostly inhibitors; 310,000 compounds, 3.5% hits; AID 1490;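 note: the enzyme is Sfp with the accession as filed and its product quenches rhodamine fluorescence; potency is the fitted concentration of half-maximal effect; 0% = enzyme reaction without inhibitor and -100% = no enzyme wells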
#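 Reaction rates are the 30-min fluorescence difference (ex 525, em 598 nm) in wells containing 15 nM Sfp, 5 uM rhodamine-CoA and 12.5 uM BHQ-2-YbbR at pH 7.6 with 10 mM MgCl2.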
# MmCpn inh: M. maripaludis TRiC chaperonin inhibition | purified Mm-Cpn ATPase, ADP Transcreener TR-FRET | Potency, µM (top dose mostly 76.9 µM), for inactives: top-dose activity, negative = inhibition, usual class: inhibitors | 330,000 compounds, 0.031% hits; note: potency is the fitted concentration of half-maximal effect; nearly all actives have a fitted effect of over 80% in size
#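 Inhibition of chaperonin ATP hydrolysis is measured as reduced ADP production, detected by competitive TR-FRET in which signal falls with ADP. Final enzyme 25 nM and ATP 10 uM, reacted 30 min at 37°C.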
# VDR inh: vitamin D3 receptor (human) inhibition. AID 504847. P11473. 400,000 compounds, 0.93% hits. Potency, µM, for inactives: max response, negative = inhibition, usual class: inhibitors. VDR-SRC2-3 peptide fluorescence polarization, 2 h; note: potency is the fitted concentration of half-maximal effect
# Target sequence (P11473 whole entry, looked up): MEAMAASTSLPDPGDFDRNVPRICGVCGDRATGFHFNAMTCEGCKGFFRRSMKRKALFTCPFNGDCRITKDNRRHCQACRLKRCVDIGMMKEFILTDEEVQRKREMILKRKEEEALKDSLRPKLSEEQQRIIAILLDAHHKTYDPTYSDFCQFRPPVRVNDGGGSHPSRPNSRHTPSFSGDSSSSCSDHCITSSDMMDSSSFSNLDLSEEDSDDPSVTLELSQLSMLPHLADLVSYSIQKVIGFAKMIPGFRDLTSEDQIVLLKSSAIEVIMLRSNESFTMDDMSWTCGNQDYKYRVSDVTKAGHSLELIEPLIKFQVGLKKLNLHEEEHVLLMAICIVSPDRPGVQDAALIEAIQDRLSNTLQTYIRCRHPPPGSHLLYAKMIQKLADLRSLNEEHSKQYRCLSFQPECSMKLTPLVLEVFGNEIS
#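 The screen uses fluorescence polarization to detect compounds that interfere with recruitment of the SRC2-3 coactivator peptide to VDR; plates are read after 2 h at room temperature.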
# Numbers without * were called inactive; ? = inconclusive; · = not tested or not shown; ! = not active in a repeat; [ ] = dose if it differs, or a comment. A selection: hits, their analogues and other compounds. The true share with any hit is near 10%. Unless noted, calls come from the whole dose curve; as a rule, active = well fitted curve in the direction sought with a large enough effect; inconclusive = small, poorly fitted or top-dose-only effect, or another doubt; inactive = no such curve, though single readings can be large; an effect the other way counts as inactive or inconclusive. Unless noted, % is set by controls: 0 for no effect and ±100 for the full control effect.
SMILES,PLK1 PBD inh,CCT chaperon mod,G9a inh,Sfp PPTase inh,MmCpn inh,VDR inh
CCC(=O)Nc1ccc(C(=O)CSc2nc3ccc(C)cc3[nH]2)cc1,-13%,0,28µM*,-4%,-4%,-3%
N#C/C(=C\c1cc(O)c(O)c(O)c1)C(N)=O,-4%,0,·,3.5µM*,-2%,-11%
Nc1ncc(S(=O)(=O)NCc2cccc(Cl)c2)cn1,·,·,6%[59 µM],·,·,25%
CO/N=C(/C(=O)N[C@@H]1C(=O)N2C(C(=O)O)=CCS[C@H]12)c1csc(N)n1,·,·,?,50µM*,·,35µM*
CCN1C(C(=O)c2ccccc2)=C(OC(=O)COc2ccc(OC)cc2)c2ccccc2S1(=O)=O,·,·,11µM*,·,·,9%
Cc1c(C=O)c(Cl)n(C)c(=O)c1C#N,?,1,40µM*,?,2%,6%
Cc1cccc(C)c1OCCCn1c(CCNC(=O)C2CCCCC2)nc2ccccc21,·,·,11%[59 µM],·,·,-21%
CCNC(=S)NNc1nncc2ccccc12,-10%,-1,?,4µM*,-2%,-1%
CCSc1ncc(/C=N/Nc2ccc(Cl)cc2)n1C,-8%,-4,?,28µM*,1%,-9%
COc1ccccc1OC(C)C(=O)N1CCN(CCc2ccccn2)CC1 (stereo not drawn),·,·,?,·,·,-5%
Cc1ccc(Sc2c(C)nn(-c3ccccc3)c2OC(=O)CC(C)C)cc1,·,·,8.9µM*,·,·,79µM*
Cc1ccc(Cl)cc1NC(=S)N(CCCN1CCN(C)CC1)Cc1cccs1,-6%,2,?,10%,0%,7%
COc1ccc(NC(=O)c2oc3ccccc3c2NC(=O)C23CC4CC(CC(C4)C2)C3)cc1,·,·,-4%[59 µM],·,·,13%
O=C(c1ccc(Cl)cc1)[C@@H]1[C@@H]2C(=O)N(c3cccc4ccccc34)C(=O)[C@@H]2C2c3ccccc3C=NN21 (stereo partly drawn),24µM*,1,20µM*,-11%,-2%,-12%
FC(F)(F)c1ccc(/C=N/n2c(C3CCCCC3)n[nH]c2=S)cc1,?,0,50µM*,-4%,1%,3%
O=c1[nH]cnc2c1sc(=S)n2-c1ccccc1,7.5µM*,-4,2.2µM*,18µM*,0%,?
CCC1(c2ccccc2)NC(=O)N(CC(=O)Nc2ccc(Cl)c(S(=O)(=O)N3CCCCC3)c2)C1=O (stereo not drawn),-4%,-2,-4%[12.7 µM],·,2%,8%
CN(Cc1ccccc1)C(=O)c1cc(-c2cccc(Cl)c2)on1,·,·,49%[59 µM],·,·,-12%
CCc1cc2c(-c3ccccc3)cc(=O)oc2c2c1OCN(Cc1ccc(F)cc1)C2,·,·,19%[59 µM],·,·,0%
CCC[C@@H]1C[C@@]1(CCC)C(NC(=O)c1ccco1)c1ccc(Cl)cc1 (stereo partly drawn),·,·,·,12%,·,·
COc1ccc(CNC(=O)CCc2c(C)nn(-c3ccc(N4CCCCC4)nn3)c2C)c(OC)c1,·,·,16%[59 µM],·,·,9%
CN1CCC(N(C)S(=O)(=O)c2ccc(NC(=O)COc3ccc(F)cc3)cc2)CC1,-4%,-2,11µM*,·,1%,-11%
Cc1ccc(-c2cc(C(=O)O)c3cc(Br)ccc3n2)s1,-8%,-1,40µM*!,-8%,?,3%
Cc1c(N/N=C(\C#N)C(=O)c2ccccc2)c(=O)n(-c2ccccc2)n1C,-7%,-3,?,-10%,2%,-13%
COc1cccc(N2C(=O)CC(N3CCN(C(=O)c4ccco4)CC3)C2=O)c1 (stereo not drawn),-3%,2,?,-4%,1%,-3%
SMILES,PLK1 PBD inh,CCT chaperon mod,G9a inh,Sfp PPTase inh,MmCpn inh,VDR inh
CC[C@@]1(O)C(=O)OCc2c1cc1n(c2=O)Cc2cc3c(CN(C)C)c(O)ccc3nc2-1,6µM*,1,-50%[2.33 µM],16%,·,-5%
O=[N+]([O-])c1ccc(CN2CCN(c3ccccc3Cl)CC2)o1,4%,1,28µM*,?,1%,4%
COC(=O)CCC(=O)NC(=S)Nc1ccc(S(=O)(=O)Nc2cc(OC)nc(OC)n2)cc1,-10%,-2,50µM*,-3%,-2%,?
CC(C)S(=O)(=O)C1=NSC2=NC(=O)/C(=C\c3ccc(OC(=O)c4ccco4)cc3)C(=N)N21,?,-3,19%[0.0925 µM],2%,0%,6%
COC(=O)c1sccc1NC(=O)c1ccc2c(c1)OCO2,-5%,0,-4%[12.7 µM],17%,-5%,1%
COc1ccccc1CNC(=O)c1cnc2sc(N3CCOCC3)nn2c1=O,·,·,16%[59 µM],·,·,5%
COc1ccc(NC(=O)CN2C(=O)C(c3ccc(C(C)(C)C)cc3)=NC2(C)C)cc1Cl,·,·,5%[59 µM],·,·,8%
CCC(=O)Nc1cccc(C2=NOC3(C2)C[C@@H](C(N)=O)N(C(=O)COc2ccc(Cl)cc2)C3)c1 (stereo partly drawn),1%,-1,-8%[12.7 µM],-10%,1%,-9%
Cc1nc2ccc(S(=O)(=O)NC(C(=O)NCc3ccc(Cl)cc3)C(C)C)cc2s1 (stereo not drawn),·,·,27%[59 µM],·,·,-12%
COc1ccc(/C([O-])=C(/C(=S)Nc2ccc(C)c(C)c2)n2c[n+](C)c3ccccc32)cc1OC,?,-12,45µM*,45µM*,2%,-16%
CCOc1ccc(NC(=O)CN2C(=O)C3CCCN3C2=O)cc1 (stereo not drawn),24µM*,1,?,24%,0%,-29%
Cc1oc(-c2ccccc2F)nc1CSCC(=O)NCc1ccccc1,·,·,8%[59 µM],·,·,-9%
CCCN1CCC(NC(=O)CCc2nnc(Cc3cc(OC)ccc3OC)o2)CC1,2%,1,·,11%,0%,-4%
CC(C)(C)C(=O)Nc1ccc(C(=O)Nc2cccc(Oc3ccc(C(=O)O)c(C(=O)O)c3)c2)cc1,-4%,-4,45µM*,16%,0%,-4%
CCN1CCC(N(Cc2cccc(OC)c2)C(=O)Nc2ccc(C)cc2Cl)CC1,·,·,-29%[59 µM],·,·,8%
O=C(CS(=O)(=O)c1ccccc1)N(CCCN1CCOCC1)c1nc2c(F)cccc2s1,-8%,-2,?,·,2%,1%
COc1ccc(-c2nc(SCc3ccc(C#N)cc3)[nH]c(=O)c2C#N)cc1,?,0,-6%[2.33 µM],2%,-2%,?
COc1ccc(OC)c(N=C(C)C2=C(O)COC2=O)c1,2%,-2,3.5µM*,0%,0%,2%
Cc1sc(/C=C2\C(=O)ON=C2c2ccccc2)cc1Br,·,·,13%[59 µM],11%,2%,·
CCc1ccc(-n2nc(C)c3c(C)cc(=O)n(CC(=O)N4CCCc5ccccc54)c32)cc1,·,·,8%[59 µM],·,·,12%
CC(/C=C/c1ccco1)=N/NC(=O)OC(C)(C)C,1%,-3,71µM*,-23%,3%,?
Cc1c(C(=O)NCc2ccccc2Cl)sc2nc3n(c(=O)c12)CCCCC3,·,·,-29%[59 µM],·,·,2%
S=C(Nc1ccccc1)N1N=C(c2cccs2)CC1c1cccs1 (stereo not drawn),12µM*,0,·,-7%,?,79µM*

# From PubChem
